{"source": "PubChem BioAssay AID743361", "about": "(Molecular Libraries Program, Specialized Chemistry Center, …, 2014)", "note": "Values without a mark were called inactive. Active and inactive are the calls of the source. The rule behind the calls is not given here."}
{"assay": "cell-free Rh123 fluorescence quenching read-out – biochemical, dry powder samples, uHTS hits, counter-screen for mtPTP inhibitor project, dose response (AID 743361)", "settings": "Rhodamine 123 fluorescence quenching counterscreen"}
{"smiles": "CN1CCN(CCc2ccc(NS(=O)(=O)c3cc(Cl)cc(Cl)c3)cc2)CC1", "IC50": "> 100 µM"}
{"smiles": "Cc1cc(NC(=O)c2cc(-c3ccc(F)cc3)on2)no1", "IC50": "> 100 µM"}
{"smiles": "O=C(Nc1cccc(Cl)c1)c1cc(-c2ccccc2)on1", "IC50": "> 100 µM"}
{"smiles": "COc1ccc(Cl)c(C(=O)Nc2ccc(CCN3CCOCC3)cc2)c1", "IC50": "> 100 µM"}
{"smiles": "COc1ccc(Cl)cc1C(=O)Nc1ccc(CCN2CCCCC2)cc1", "IC50": "> 100 µM"}
{"smiles": "CN1CCN(c2ccc(Cl)cc2NC(=O)/C=C/c2cccc(F)c2)CC1", "IC50": "> 100 µM"}
{"smiles": "O=C(Nc1ccc(CN2CCCCC2)cc1)c1cc(Cl)ccc1O", "IC50": "> 100 µM"}
{"smiles": "O=C(Nc1cc(Cl)ccc1Cl)c1cc(-c2cccc(O)c2)on1", "IC50": "38.7 µM (active)"}
{"smiles": "CN1CCN(CCc2ccc(NS(=O)(=O)c3cccc(Cl)c3)cc2)CC1", "IC50": "> 100 µM"}
{"smiles": "COc1ccc(Cl)cc1C(=O)Nc1ccc(CN2CCCCC2)cc1", "IC50": "> 100 µM"}
{"smiles": "COc1ccc(Cl)c(C(=O)Nc2cccc(CN3CCN(C(=O)OC(C)(C)C)CC3)c2)c1", "IC50": "> 100 µM"}
{"smiles": "COc1ccc(Cl)cc1C(=O)Nc1ccc(CN2CCOCC2)cc1", "IC50": "> 100 µM"}
{"smiles": "COc1ccc(Cl)c(C(=O)Nc2ccc(CN3CCN(C)CC3)cc2)c1", "IC50": "> 100 µM"}
{"smiles": "O=S(=O)(Nc1ccc(CCN2CCCCC2)cc1)c1ccc(F)c(Cl)c1", "IC50": "> 100 µM"}
{"smiles": "CC1(C)CCN(CCCC(=O)c2ccc(Br)cc2)CC1", "IC50": "> 100 µM"}
{"smiles": "CN1CCN(c2ccc(NS(=O)(=O)c3cccc(Cl)c3)cc2)CC1", "IC50": "> 100 µM"}
{"smiles": "CCN(C(=O)c1cc(Cl)ccc1OC)c1ccccc1", "IC50": "> 100 µM"}
{"smiles": "O=C(Nc1ccc(OCc2ccccc2)c(Cl)c1)c1cc(-c2cccc(O)c2)on1", "IC50": "> 100 µM"}
{"smiles": "O=C(Nc1ccc(CN2CCCCC2)cc1)c1cccc(OCc2ccccc2)c1", "IC50": "55.4 µM (active)"}
{"smiles": "O=C(Nc1ccc(F)cc1F)c1cc(-c2ccccc2)on1", "IC50": "> 100 µM"}
{"smiles": "COc1ccc(Cl)cc1S(=O)(=O)Nc1ccc(CCN2CCCCC2)cc1", "IC50": "> 100 µM"}
{"smiles": "O=C(Nc1ccc(Cl)cc1)c1cc(-c2cccc(O)c2)on1", "IC50": "> 100 µM"}
{"smiles": "O=C(Nc1cccc(F)c1)c1cc(-c2cccc(O)c2)on1", "IC50": "> 100 µM"}
{"smiles": "CN1CCN(c2ccc(NC(=O)c3cccc(OCc4ccccc4)c3)cc2)CC1", "IC50": "> 100 µM"}
{"smiles": "O=C(Nc1cc(Cl)cc(Cl)c1)c1cc(-c2cccc(O)c2)on1", "IC50": "> 100 µM"}
{"smiles": "COc1ccc(/C=C/C(=O)Nc2cccc(Cl)c2)cc1O", "IC50": "> 100 µM"}
{"smiles": "O=C(Nc1ccccc1C(F)(F)F)c1cc(-c2ccccc2)on1", "IC50": "> 100 µM"}
{"smiles": "COc1ccc(Cl)cc1C(=O)Nc1ccccc1", "IC50": "> 100 µM"}
{"smiles": "O=C(Nc1cccc(Cl)c1Cl)c1cc(-c2cccc(O)c2)on1", "IC50": "> 100 µM"}
{"smiles": "O=S(=O)(Nc1ccc(CN2CCCCC2)cc1)c1cccc(Cl)c1", "IC50": "> 100 µM"}
{"smiles": "O=C(Nc1ccccc1OCc1ccccc1)c1cc(-c2cccc(O)c2)on1", "IC50": "> 100 µM"}
